Screens deposited in PubChem by National Center for Advancing Translational Sciences (NCATS).
Sfp PPTase inh: Sfp phosphopantetheinyl transferase inhibition | Q9F4F7 | Biochemical Sfp PPTase activity, qHTS | Potency, µM, usual class: inhibitors | 310,000 compounds, 3.5% hits | AID 1490;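 further: the enzyme is Sfp with the accession as filed and its product quenches rhodamine fluorescence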
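Sfp 15 nM + cpd, 15 min RT; start w/ rhodamine-CoA 5 uM, BHQ-2-YbbR 12.5 uM (final); 50 mM Hepes pH 7.6, 10 mM MgCl2, 0.01% NP-40, 0.01% BSA; read 525/598 nm at 0 and 30 min.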
VP16 counter: inhibits Gal4-VP16 luciferase reporter, ROR gamma counter-screen; Drosophila S2 Gal4-VP16 UAS-luciferase, luminescence, 20 h; Potency, µM (doses to about 53.6 µM), most hits filed as inhibitors; 310,000 compounds, 3.5% hits; AID 2546;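 further: Gal4-VP16 expression switched on by copper sulfate through the metallothionein promoter; nearly all actives have a fitted effect of over 50% in size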
ALDH1A1 inh: blocks purified human ALDH1A1 activity; 220,000 compounds, 7.3% hits; Purified ALDH1A1, NADH fluorescence, propionaldehyde substrate; Potency, µM (highest dose often 75.3 µM), hits mostly inhibitors; P00352; active means well fitted inhibition curve with a large enough effect, not every such curve was filed as active; inconclusive means small, poorly fitted or top-dose-only effect, or another doubt; inactive means no such curve, though single readings can be large or run the other way
RORgamma inh: inhibitors of mouse ROR gamma transcriptional activity | Drosophila S2 Gal4-RORgamma UAS-luciferase reporter, 20 h | Potency, µM (doses to about 53.6 µM), usual class: inhibitors | 310,000 compounds, 5.4% hits | AID 2551; further: nearly all actives have a fitted effect of over 60% in size
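Drosophila S2 cells stably expressing Gal4-DBD/mouse RORγ fusion under metallothionein promoter plus UAS-luciferase; compound 1 h, then 700 uM CuSO4 induction for 20 h at ambient temperature; inhibition read as reduced luminescence.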
PLK1 PBD inh: PLK1 (human) polo-box domain binding inhibition; Potency, µM, hits mostly inhibitors; Plk1 PBD binding of FITC phosphopeptide, fluorescence polarization; P53350; 360,000 compounds, 2.8% hits; further: series mostly up to about 57 µM; nearly all actives have a fitted effect of over 65% in size
Target sequence (P53350 whole entry, looked up, the tested form may be a part): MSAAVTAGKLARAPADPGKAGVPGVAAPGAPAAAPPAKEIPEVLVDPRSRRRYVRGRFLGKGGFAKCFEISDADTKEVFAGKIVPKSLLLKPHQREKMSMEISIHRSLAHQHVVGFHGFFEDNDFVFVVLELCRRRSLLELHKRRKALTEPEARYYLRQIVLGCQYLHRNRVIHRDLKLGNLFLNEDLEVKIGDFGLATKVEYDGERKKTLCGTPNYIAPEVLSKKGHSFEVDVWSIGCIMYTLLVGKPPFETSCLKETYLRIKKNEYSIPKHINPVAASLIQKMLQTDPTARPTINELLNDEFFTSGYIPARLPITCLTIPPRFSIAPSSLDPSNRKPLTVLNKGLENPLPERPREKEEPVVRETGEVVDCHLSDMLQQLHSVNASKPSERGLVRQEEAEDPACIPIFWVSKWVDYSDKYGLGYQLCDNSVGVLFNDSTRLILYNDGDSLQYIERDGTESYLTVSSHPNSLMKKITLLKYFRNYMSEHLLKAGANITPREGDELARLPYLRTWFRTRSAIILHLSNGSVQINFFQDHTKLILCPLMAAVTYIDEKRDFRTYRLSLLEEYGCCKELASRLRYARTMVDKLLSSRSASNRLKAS
Hits are given with their value; – = inactive; ? = inconclusive; · = no result shown; [ ] = another dose, or the depositor's remark. Rows were chosen to be rich in hits. Some 12% of all compounds tested hit in one or more screens of this group. Unless noted, the call rests on the fitted dose curve; in most records, active means well fitted curve in the direction sought with a large enough effect; inconclusive means small, poorly fitted or top-dose-only effect, or another doubt; inactive means no such curve, though single readings can be large; an effect the other way counts as inactive or inconclusive.

SMILES | Sfp PPTase inh | VP16 counter | ALDH1A1 inh | RORgamma inh | PLK1 PBD inh
Cc1csc(NC(=O)c2nc3nccc(C)n3n2)n1 | – | – | – | – | 3.36µM
COc1cccc(NC(=O)Cc2nnc(SCC(=O)c3ccccc3)n2C)c1 | ? | ? | 8.91µM | ? | –
O=C(Nc1nccs1)c1cccc(N2C(=O)c3cccc4c([N+](=O)[O-])ccc(c34)C2=O)c1 | – | 7.08µM | – | 7.08µM | –
O=C(CSc1nc2c(cnn2-c2ccc(F)cc2)c(=O)[nH]1)N1CCOCC1 | – | – | – | – | –
Cc1ccc(-c2nc3cccnc3s2)cc1NC(=O)C1c2ccccc2Oc2ccccc21 | – | 11.2µM | ? | 12.6µM | –
C/C(CC(=O)Nc1ccc(Cl)cc1C(F)(F)F)=N\NC(N)=S | 45µM | ? | · | 13µM | –
Fc1ccc(NC(=S)NCCN2CCOCC2)cc1 | – | – | – | – | ?
N/C(=N\N=C\c1ccc(O)c(O)c1)c1nonc1N | – | ? | · | 10µM | –
CCNc1nc(CN2CCOCC2)nc2sc3c(c12)CCC3 | – | – | ? | ? | –
O=C(N/N=C/c1ccco1)c1cc(-c2cccc(Br)c2)nc2ccccc12 | ? | 5.6µM | – | 3.2µM | –
CC(C)OC(C)C | – | – | · | – | ·
Nc1nc(-c2ccc(NC(=O)c3ccco3)cc2)cs1 | – | ? | · | 10µM | –
O=C(CCN1C(=O)/C(=C/c2ccccc2Cl)SC1=S)NNC(=O)c1ccccc1O | 50.1µM | – | · | – | –
Cc1nc2cnc(N(C)C)nc2n(-c2ccccc2)c1=O | – | – | ? | – | ·
O=C(C1CCN(C2CC(=O)N(c3cccc(Cl)c3)C2=O)CC1)N1CCCCCC1 (stereo not given) | – | – | 20µM | ? | –
C[C@@H](c1ccccc1)N1C(=O)[C@H]2[C@H]3[C@H](O)[C@H](O)C/C(=N/NC(=O)OCc4ccccc4)[C@@H]3CC[C@@H]2C1=O | – | –[10 µM] | –[13.5 µM] | –[10 µM] | ·
CCCCc1ccc(NC(=S)NCc2cccs2)cc1 | – | ? | – | 2.2µM | –
Cc1ccc(C(=O)NC(=S)Nc2cccc(-c3nc4ccccc4s3)c2)cc1 | – | – | 11µM | – | –
O=C(Nc1cccc([N+](=O)[O-])c1)c1ccc([N+](=O)[O-])o1 | · | · | · | · | –
COc1cccc(OC)c1C(=O)Nc1cc(C)nn1-c1nc2ccccc2[nH]1 | – | ? | – | 3.55µM | –
CCCC[C@]12Cc3ccccc3C(O1)c1c(cc(-c3ccccc3)oc1=O)O2 | – | ? | · | –[10 µM] | ·
COc1ccc(Br)c(Cn2c(C)c(C(=O)NCc3cccc([N+](=O)[O-])c3)sc2=O)c1 | · | · | · | · | –
Cc1nc(Nc2ccccc2)sc1C | ? | 13µM | 16µM | 3.5µM | –
CCc1ccc(C2=NN(S(C)(=O)=O)C(c3cccs3)C2)cc1 (stereo not given) | – | – | 20µM | – | –
O=C1c2cccc([N+](=O)[O-])c2C(=O)N1c1ncn[nH]1 | · | · | –[13.5 µM] | · | ·
SMILES | Sfp PPTase inh | VP16 counter | ALDH1A1 inh | RORgamma inh | PLK1 PBD inh
COc1ccc(NC(=O)NCc2ccccc2F)cc1OC | – | – | – | – | –
Nc1nc2c(ncn2[C@@H]2O[C@H](CNCc3cnc(N4CCOCC4)s3)[C@@H](O)[C@H]2O)c(=O)[nH]1 | · | · | · | · | –
O=C(O)[C@@H]1Cc2c([nH]c3ccccc23)[C@@H](CCCCO)N1 | · | · | –[13.5 µM] | · | ·
S=c1[nH]nc(Cn2nnc3ccccc32)n1-c1ccc(Cl)cc1 | – | – | – | ? | –
Cc1ccc(S(=O)(=O)Nc2cc(C(=O)O)ccc2N2CCCCC2)cc1 | – | – | – | – | –
COc1cc(/C=C2\SC(=O)N(CC(=O)Nc3ccc(C)cc3)C2=O)cc(Cl)c1OCC(=O)O | – | – | · | –[1.91 µM] | 15µM
O=C(NNCS(=O)(=O)O)c1ccncc1 | – | – | · | – | ·
C[C@@H]1CN(C(=O)c2cc(COc3cccc(C(F)(F)F)c3)on2)C[C@H](C)O1 | – | – | · | – | –
CC1CCC2C(=O)OC(CO)CN2C1c1ccc(Br)cc1 (stereo not given) | – | –[10 µM] | –[13.5 µM] | –[10 µM] | ·
CCOc1ccc(OCc2ccc(C(=O)N3CCOCC3)cc2)cc1 | – | – | 3.5µM | ? | –
Nc1nc(-c2ccccn2)nc(N)c1Cc1ccc(Cl)cc1Cl | ? | 8.91µM | – | 3.98µM | –
Cc1ccccc1NC(=S)NC(=O)/C=C/c1ccco1 | ? | 13µM | · | ? | 21µM
O=S(=O)(Nc1cccc(CCc2ccccn2)c1)c1cc(Cl)ccc1Cl | – | – | · | – | –
Cc1ccc(C2CC2C(=O)NNC(=S)Nc2cccc(Cl)c2)cc1 (stereo not given) | – | – | 7.1µM | – | ?
CCN(c1ccccc1)S(=O)(=O)c1ccc(C(=O)Nc2cccc(NC(C)=O)c2)cc1 | · | · | · | · | –
O=C1C2ON(c3ccccc3)C(c3ccccc3F)C2C(=O)N1c1ccccc1 (stereo not given) | – | – | – | – | –
O=C(Nc1ccc(Cl)cc1)C1Cc2c(-c3ccccc3)ccnc2O1 (stereo not given) | · | · | · | · | –
Clc1cccc(COn2c(-c3ccc(Cl)cc3Cl)nc3ncccc32)c1 | – | – | – | – | –
COCCn1c(CNc2ccc(F)cc2)nnc1SCC(=O)Nc1ccc(OC)cc1OC | – | – | 12.6µM | – | –
CC(=O)c1cnc(-c2ccccn2)s1 | – | – | ? | – | 21µM
O=c1c(-c2ccccc2)c1-c1ccccc1 | – | 0.79µM | · | ? | ·
O=C1c2cccc3c(O)ccc(c23)C(=O)N1c1ccc(Cl)cc1 | ? | – | · | ? | 4.74µM
O=C(c1ccccc1Br)N1CCN(c2ccc([N+](=O)[O-])c(N3CCOCC3)c2)CC1 | – | – | 7.94µM | – | –
C=CCN(C(C(=O)OC)C(C)C)S(=O)(=O)CCl (stereo not given) | – | – | · | – | ·
Cc1ccccc1CN1C(=O)CS/C1=N/N=C/c1ccco1 | 45µM | – | · | ? | ?
O=C(CSc1nnnn1-c1ccccc1F)NNC(=O)c1ccco1 | – | – | 14µM | – | –
Cc1ccc(NC(=S)c2ccc(N(C)C)cc2)cc1 | – | ? | ? | 10µM | –
C[C@H]1CN([C@@H](C)CO)C(=O)CCCn2nncc2CO[C@@H]1CN(C)C(=O)NC1CCCCC1 | · | · | · | · | –
COc1ccc(-c2[nH][nH]c(=O)c2NC(=O)c2ccccn2)cc1 | · | · | · | · | –
CCCCCC(=O)NC(=S)NNC(=O)CC | ? | – | ? | 11µM | –
